Compound activity from PubChem.
TTR transcr act: activators of transthyretin transcription. SH-SY5Y TTR promoter Gaussia luciferase, luminescence; 100% = recombinant luciferase protein wells. activation, % at 16.7 µM. hit rate 1.3% among 92,000;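 active means activation above the mean of all tested compounds plus 3 SD, cut at about 9.5% in these data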;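 further: cells exposed to compounds for one day before reading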
HuH7 TTR inh: HuH7 TTR transcription inhibition, counter-screen | inhibition, % at 16.7 µM | hit rate 4% among 1,100 | HuH7 TTR promoter-Gaussia luciferase reporter, luminescence | AID 1117279 | shares compounds with TTR transcr act;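 active means average inhibition above the solvent-only control wells' mean plus 3 SD, cut at about 15% in these data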;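 further: inhibitors lower well luminescence so higher value means more inhibition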
TTR act confirm: human TTR transcription activation, confirmation. shares compounds with TTR transcr act. SHSY5Y TTR promoter Gaussia luciferase, luminescence; 100% = purified Lucia enzyme wells, no cells. activation, % at 16.7 µM. 1,100 tested, under 10 active. AID 1117280;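 active means mean activation above a set limit taken from the earlier primary screen, cut at about 11% in these data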
A number is an active result; i = inactive. The sample as a whole holds a higher share of hits than the screen did.

SMILES	TTR transcr act	others
CC1(C(=O)O)CCCC2(C)c3cc(O)ccc3CCC12 (centres undefined)	i
COc1ccc(-n2c(C)cc(C(=O)C[N+]34CCN(CC3)CC4)c2C)cc1	9.9	HuH7 TTR inh=i;TTR act confirm=i
CC#CP(=O)(OC)C(O)(CF)c1ccccc1 (centres undefined)	i
CCn1c(C)c(C(=O)O)c2cc(OC)ccc21	i
Cn1nccc1C(=O)N1CCC2(CC1)OCCO2	i
CCC1(CCCC(=O)c2ccc(F)cc2)C(=O)NC(=S)NC1=O	i
COc1ccc(C(C)=O)cc1CC(C(=O)c1ccc(F)cc1)N(C)C (centres undefined)	i
COc1ccc(C(c2nnnn2C2CCCCC2)N2CCC3(CC2)C(=O)NCN3c2ccccc2)cc1 (centres undefined)	i
CCC1CCC(C)N(N=O)C1 (centres undefined)	i
CC1CN(C)C(C)(C)CC1(O)c1ccccc1 (centres undefined)	i
